Measurements: PubChem BioAssay AID485 (The Scripps Research Institute Molecular Screening Center, 2006)
In all, about 170,000 compounds went through this assay and about 460 (0.27%) were called active.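 The calls were made as follows: active = inhibition above the plate cutoff, the mean inhibition of test wells on that plate plus 3 SD (cut at about 28% in these data); inactive = the rest.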 What follows is part of a selection rich in actives, with near analogues and random picks from the rest.

target: Sphingosine 1-phosphate receptor 3 (Homo sapiens) (UniProt Q99500); assay: inhibition of S1P-stimulated S1P3 activation – cell-based, primary screen (AID 485); settings: CHO S1P3 NFAT-BLA reporter, FRET fluorescence, antagonist mode; at 4.98 µM; stronger effect = higher value;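 also: cells challenged with S1P at its EC80 of 0.8 µM; blue over green emission ratio from cleaved BLA substrate after 4 h stimulation; 0% = S1P-stimulated wells and 100% = unstimulated DMSO-only wells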
Sequence (Q99500 whole entry, looked up): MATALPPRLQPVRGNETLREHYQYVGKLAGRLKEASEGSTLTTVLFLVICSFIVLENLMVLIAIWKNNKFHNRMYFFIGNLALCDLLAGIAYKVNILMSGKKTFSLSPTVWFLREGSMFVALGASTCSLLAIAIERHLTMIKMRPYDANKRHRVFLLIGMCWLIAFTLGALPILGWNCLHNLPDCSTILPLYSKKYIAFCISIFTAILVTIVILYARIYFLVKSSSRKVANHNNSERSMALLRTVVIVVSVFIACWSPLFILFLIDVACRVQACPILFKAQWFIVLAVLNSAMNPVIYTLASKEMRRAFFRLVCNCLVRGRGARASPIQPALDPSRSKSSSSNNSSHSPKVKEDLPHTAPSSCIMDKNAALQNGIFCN

Row | Structure (SMILES) | inhibition
1 | NS(=O)(=O)c1ccc(NC(=O)COC(=O)c2cc3ccccc3oc2=O)cc1 | 11.2% (inactive)
2 | O=C(CCNc1n[nH]c(=O)[nH]c1=O)N/N=C\c1ccc(Br)cc1 | 7.68% (inactive)
3 | O=C(Nc1ccccc1)Nc1nc2ccccc2s1 | 6.66% (inactive)
4 | CCOC(=O)C1=C(C)NC(C)=C(C(=O)OCC)C1c1ccccn1 | -28.6% (inactive)
5 | Cc1ccc(NC(=O)Nc2cc(-c3ccccc3)nn2C)cc1Cl | 6.92% (inactive)
6 | O=Cc1ccc(OCc2cn3ccccc3n2)cc1 | -13.1% (inactive)
7 | O=C(N/N=C/c1c[nH]c2ccccc12)c1cc2ccccc2o1 | -11.5% (inactive)
8 | CC(C)(C)c1ccc(CCC2OCC(CN3CCOCC3)O2)cc1 (centres undefined) | 10.3% (inactive)
9 | Cn1c(C(=O)O)ccc1S(=O)(=O)N(Cc1ccccc1)Cc1ccccc1 | 3.65% (inactive)
10 | CC(CNS(=O)(=O)c1ccc(Br)cc1)CN(C)C (centres undefined) | -2.53% (inactive)
11 | S=C(NCCc1ccccc1)NCC1CCCO1 (centres undefined) | 29.2% (active)
12 | COc1cccc(OC)c1C(=O)NC(=S)NCc1ccco1 | -6.79% (inactive)
13 | CN(C)c1ccc(NC(=O)CSc2n[nH]c(-c3ccco3)n2)cc1 | -1.38% (inactive)
14 | COc1cc(OC)cc(/C(N)=N/O)c1 | 9.29% (inactive)
15 | COc1ccc(NC(=O)C2CCC(CNc3c(N4CCCCC4)c(=O)c3=O)CC2)c(OC)c1 (centres undefined) | -5.91% (inactive)
16 | COc1ccc(-n2ncc3c(N4CCc5ccccc54)ncnc32)cc1 | 13.4% (inactive)
17 | OCCC1CN(Cc2ccccc2-c2ccco2)CCN1Cc1ccsc1 (centres undefined) | -6.06% (inactive)
18 | CCN(CC)c1ccc2c(Nc3ccccc3)c(C=O)c(=O)oc2c1 | 6.07% (inactive)
19 | COc1cc2c(cc1O)[C@H](Cc1ccc(Oc3cc(C[C@@H]4NCCc5cc(OC)c(O)cc54)ccc3O)cc1)NCC2 | -12.9% (inactive)
20 | CC(=O)c1c(C)[nH]c(C(=O)COC(=O)c2cccc(S(=O)(=O)N(C)c3ccccc3)c2)c1C | 37.9% (active)
21 | CCOC(=O)CN(C(=O)COc1nc(-c2ccccc2)cc(C)c1C#N)c1ccc(F)cc1 | -12.8% (inactive)
22 | O=C(CCCl)Nc1ccc(S(=O)(=O)NCc2ccco2)cc1 | -8.65% (inactive)
23 | Cc1cc(N/N=C/c2ccccc2F)c2ccccc2n1 | -3.58% (inactive)
24 | CCOc1cc(N2CCOCC2)c(OCC)cc1NC(=O)c1ccc(C)s1 | 2.86% (inactive)

Row | Structure (SMILES) | inhibition
25 | NS(=O)(=O)c1ccc(CNC(=O)c2cnccn2)cc1 | -4% (inactive)
26 | CC(NC(=O)C(=O)N/N=C/c1ccc(Cl)cc1)c1ccccc1 (centres undefined) | -3.11% (inactive)
27 | O=S1(=O)CC/C(=N\Nc2ccc(F)cc2)c2ccsc21 | 3.45% (inactive)
28 | O=[N+]([O-])c1ccc2[nH]c3c(c2c1)CCCC3O (centres undefined) | 12.7% (inactive)
29 | O=C(NNC(=O)c1ccccc1[N+](=O)[O-])Nc1ccccc1C(F)(F)F | -5.24% (inactive)
30 | Cn1cccc1-c1nc2ccccc2n1C | -6.38% (inactive)
31 | CC(C)c1cc(NCc2ccccn2)n2c(nc3ccccc32)c1C#N | -17.9% (inactive)
32 | COc1ccccc1NC(=O)c1c(Br)cnn1C | 2.9% (inactive)
33 | CC/C(=N\NC(=S)NC(C)C)c1ccc(OC(F)F)cc1 | 0.35% (inactive)
34 | COc1cc2[nH]c(=O)n(Cc3ccc(C(=O)NC4CCN(Cc5ccccc5)CC4)cc3)c(=O)c2cc1OC | -15.1% (inactive)
35 | C=CCN1CC(C)/C(=N\O)CC1C (centres undefined) | -3.95% (inactive)
36 | COc1ccccc1C(=O)NNC(=O)c1ccc(NC(=O)c2ccccc2)cc1 | -4.89% (inactive)
37 | COC(=O)CSc1nccc(-c2cccs2)n1 | -15.2% (inactive)
38 | COc1ccccc1-n1c(SCC(=O)O)nc2sc3c(c2c1=O)CCC3 | -7.86% (inactive)
39 | Cc1ccc(S(=O)(=O)N(C)C)cc1NC(=O)c1n[nH]c(=O)c2ccccc12 | -6.86% (inactive)
40 | COc1ccccc1NC(=O)C1=C(C)NC(=O)NC1c1ccc(C)s1 (centres undefined) | 1.95% (inactive)
41 | COc1ccc(N=C(C)c2sc3ccccc3c2O)cc1 | 6.44% (inactive)
42 | O=C(c1cc(COc2c(F)cccc2F)on1)N1CCSCC1 | 10.4% (inactive)
43 | CCc1ccc(S(=O)(=O)NCC(O)COc2ccc(OC)cc2)cc1 (centres undefined) | 11.9% (inactive)
44 | CCN(CC(=O)Nc1cccc(S(N)(=O)=O)c1)Cc1nc2ccccc2c(=O)[nH]1 | 19.8% (inactive)
45 | COc1ccc(CN2C(=O)C(C)S/C2=N/N=C/c2ccco2)cc1 (centres undefined) | -5.66% (inactive)
46 | COc1ccccc1Nc1nc(N)nc(CSC(=S)N2CCOCC2)n1 | 3% (inactive)
47 | CCOC(=O)C1=NOC(Cn2cc(C(C)=O)c(=O)[nH]c2=O)C1 (centres undefined) | -0.07% (inactive)
48 | CN1C=CC=C/C1=C1\SC(=S)N(Cc2ccccc2)C1=O | -8.73% (inactive)

Row | Structure (SMILES) | inhibition
49 | O=C(NCCc1c[nH]c2ccccc12)C(=O)NCC1CCCO1 (centres undefined) | -20.2% (inactive)
50 | CCOC(=O)c1cn(CC)c2cc(F)c(F)cc2c1=O | 1.3% (inactive)
51 | CNC(=O)Nc1cc(C(C)(C)C)no1 | 92.8% (active)
52 | CC(C)C(=O)Nc1ccc2oc(=O)ccc2c1 | -11.4% (inactive)
53 | O=C(CN1CCCCC1)Nc1ccccc1Cl | -9.78% (inactive)
54 | CCOC(=O)CC1C(=O)NCCN1c1nc2c(C)cccn2c(=O)c1/C=C1\SC(=S)N(C(C)CC)C1=O (centres undefined) | 29.7% (active)
55 | COc1ccc(NS(=O)(=O)c2ccc(Oc3c(C#N)cccc3C#N)cc2)cc1 | 1.93% (inactive)
56 | CCOC(=O)c1c(N)sc2c1CCCC2=O | 8.9% (inactive)
57 | N#C/C(=C/c1ccc(-c2ccccc2[N+](=O)[O-])o1)C(=O)NCCN1CCCCC1 | -1.3% (inactive)
58 | O=C(NCc1cccnc1)C(=O)Nc1nc(-c2ccccc2)cs1 | 10.3% (inactive)
59 | Cc1cc(C)n(CC(C)NCc2c(C(=O)N3CCOCC3)nc3c(C)cccn23)n1 (centres undefined) | 16% (inactive)
60 | CCN(CC)CCN(C(=O)c1ccc(N2C(=O)CCC2=O)cc1)c1nc2cc3c(cc2s1)OCO3 | -4.37% (inactive)
61 | O=C(Nc1ccc2oc(-c3ccccc3F)nc2c1)c1ccco1 | -11.6% (inactive)
62 | O=C(NCc1ccco1)C1CCCN1S(=O)(=O)c1ccccc1C(F)(F)F (centres undefined) | 5.85% (inactive)
63 | COC(=O)c1c(NC(C)=O)sc(C(=O)Nc2ccccc2OC)c1C | 6.94% (inactive)
64 | COc1ccc(CNC(=O)CCC(=O)Nc2nnc(C(C)C)s2)cc1 | -0.16% (inactive)
65 | Cc1nn(-c2ccc([N+](=O)[O-])cc2)c(N)c1-c1ccccc1 | -7.46% (inactive)
66 | CCN1/C(=C\c2ccc3ccccc3[n+]2CC)Sc2cc(C)ccc21 | 31.2% (active)
67 | Cc1ccc(S(=O)(=O)N(CC(=O)NN=C2CCN(C)CC2)c2ccc(F)cc2)cc1 | 4.23% (inactive)
68 | CC1C(=O)NC(=O)C1c1ccccc1 (centres undefined) | 5.96% (inactive)
69 | O=C(NCCN1CCOCC1)c1ccc2c(c1)N(Cc1ccc(Cl)cc1)CCS2 | 1.26% (inactive)
70 | COc1ccc(NC(=O)CN2C(=O)CSC2=O)cc1 | 4.71% (inactive)
71 | CCCCCC1CCC(c2nnc(SCC(C)=O)o2)CC1 (centres undefined) | -22.3% (inactive)
72 | CCNc1nc(Oc2ccc(C(=O)OC)cc2)nc(N2CCOCC2)n1 | -9.79% (inactive)

Row | Structure (SMILES) | inhibition
73 | CCC(C)(C)NC(=O)CN(Cc1cccs1)C(=O)CNS(=O)(=O)c1ccc(F)cc1 | -2.83% (inactive)
74 | CCCCC(=O)NCc1ccc(F)cc1 | 6.82% (inactive)
75 | Cc1ccc(NC(=O)CN(C)CC(=O)Nc2cccc(F)c2)cc1[N+](=O)[O-] | 29.9% (active)
76 | O=C(Nc1cccc2c1N(C(=O)c1ccco1)CCC2)c1ccco1 | -8.57% (inactive)
77 | CSc1ccc(CN(C)CC(=O)NCc2ccc(F)cc2)cc1 | 30.2% (active)
78 | Nc1nc(NCC2CCCO2)nc(Nc2ccccc2F)c1[N+](=O)[O-] (centres undefined) | 6.85% (inactive)
79 | Cc1c(CN2CCCCC2)c(O)n(CCO)c(=O)c1C#N | -12.4% (inactive)
80 | COc1ccccc1C1CCN(C(=S)Nc2ccc(Br)cc2)CC1 | 7.17% (inactive)
81 | CCOC(=O)C1=C(C)NC(=O)NC1c1ccccc1 (centres undefined) | -9.13% (inactive)
82 | Nc1cc(C(F)(F)F)ccc1N1CCOCC1 | 8.92% (inactive)
83 | N#CCCCn1c(O)c(N=NC(=O)C(O)c2ccccc2)c2ccccc21 (centres undefined) | 5.47% (inactive)
84 | Cc1cccc(C)c1N1CCN(S(=O)(=O)N2CCCCC2)CC1 | -28.1% (inactive)
85 | COc1ccc(NC(=S)NCCNC(C)=O)cc1 | 12.8% (inactive)
86 | CCN(CC)C(=O)C(=O)c1cn(CC(=O)NCc2ccc3c(c2)OCO3)c2ccccc12 | 1.34% (inactive)
87 | Cc1nc2sc(C(=O)c3ccccc3)c(N)c2c2c1CCCC2 | 26.9% (inactive)
88 | CCC(=O)NC(=Nc1nc2ccccc2s1)NC(=O)CC | 84.7% (active)
89 | CN(C)CCCN(Cc1cc2cc3c(cc2[nH]c1=O)OCCO3)C(=O)NC1CCCCC1 | -12.8% (inactive)
90 | CCOc1cc(NS(=O)(=O)c2ccc(OC)cc2)c(OCC)cc1NC(C)=O | -10.8% (inactive)
91 | CCn1c(-c2cccnc2Cl)nc2cc(C)c(C)cc21 | -10.7% (inactive)
92 | Cc1cc(=O)oc2cc(OCC(=O)Nc3nnc(C4CC4)s3)ccc12 | 6.03% (inactive)
93 | CC(C)Oc1ccc(CCC(=O)NNC(=S)NCc2ccccc2)cc1 | 11.1% (inactive)
94 | CS(=O)(=O)c1ccc2nc(NC(=O)c3ccc(N4CCCC4=O)cc3)sc2c1 | -4.82% (inactive)
